Screening results from PubChem BioAssay.
HP1b chromo inh: HTS for Inhibitors of HP1-beta Chromodomain Interactions with Methylated Histone Tails; Chromobox protein homolog 1 (Homo sapiens), P83916; AlphaScreen HP1-beta / biotin-H3K9me3 peptide binding; Potency, µM (top dose mostly 114 µM), usual class: inhibitors; hit rate 0.56% among 390,000; AID 540317, 2011; also: nearly all actives have a fitted effect of over 70% in size
Target sequence (P83916 whole entry, looked up): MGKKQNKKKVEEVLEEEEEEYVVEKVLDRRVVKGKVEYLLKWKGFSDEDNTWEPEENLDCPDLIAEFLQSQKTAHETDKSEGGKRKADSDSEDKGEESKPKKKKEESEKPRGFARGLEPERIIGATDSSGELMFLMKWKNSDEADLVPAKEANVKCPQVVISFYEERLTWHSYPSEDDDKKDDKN
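Compound inhibition of the preformed complex between 50 nM HP1-beta and 50 nM biotinylated H3K9me3 peptide was read by AlphaScreen. Buffer was PBS pH 7.4 with 0.01% Tween-20. Incubations ran 30 min at room temperature, with 10 ug/mL donor/acceptor beads.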
BAZ2B block: qHTS Assay for Inhibitors of BAZ2B | AlphaScreen BAZ2B-H3K14Ac peptide displacement | Bromodomain adjacent to zinc finger domain protein 2B (Homo sapiens), Q9UIF8 | Potency, µM (top dose mostly 114 µM), hits mostly inhibitors | hit rate 4.4% among 360,000; also: nearly all actives have a fitted effect of over 60% in size
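Complex of BAZ2B and biotin-H3K14Ac (50 nM apiece) forms over 30 min at RT, then faces library compounds up to 110 uM for another 30 min; AlphaScreen beads added, 20 min dark incubation, luminescence read.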
PI5P4K alpha inh: qHTS for Inhibitors of phosphatidylinositol 5-phosphate 4-kinase (PI5P4K); PI5P4Kalpha enzyme, ADP-Glo luminescence, 60 min; stronger effect = lower value; max response, %; Phosphatidylinositol 5-phosphate 4-kinase type-2 alpha (Homo sapiens), P48426; hit rate 1.2% among 330,000; active = max response of -50% or lower; inconclusive = between -30% and -50%; inactive = -30% or higher; also: value at the top dose of about 77 µM
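PI5P4Kalpha ADP-Glo assay; 5 microM ATP final; 60 min RT reaction; HEPES pH 7.4/EGTA/CHAPS, 5% DMSO; controls lacking substrate or enzyme; luminescent end-point.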
JMJD2A Tudor inh: qHTS Assay for Inhibitors of JMJD2A-Tudor Domain. hit rate 4.4% among 390,000. Potency, µM (top dose mostly 114 µM), most hits filed as inhibitors. Lysine-specific demethylase 4A (Homo sapiens), O75164. AID 504339, 2011. AlphaScreen JMJD2A-Tudor / H3K4me3 peptide binding; also: nearly all actives have a fitted effect of over 50% in size
G9a block: qHTS Assay for Inhibitors of Histone Lysine Methyltransferase G9a. G9a H3K9 monomethylation, AlphaScreen, 2 h. Histone-lysine N-methyltransferase EHMT2 (Homo sapiens), Q96KQ7. Potency, µM (top dose mostly 102 µM), hits mostly inhibitors. hit rate 8.8% among 350,000; also: nearly all actives have a fitted effect of over 75% in size
Target sequence (Q96KQ7 913-1193 limits assumed): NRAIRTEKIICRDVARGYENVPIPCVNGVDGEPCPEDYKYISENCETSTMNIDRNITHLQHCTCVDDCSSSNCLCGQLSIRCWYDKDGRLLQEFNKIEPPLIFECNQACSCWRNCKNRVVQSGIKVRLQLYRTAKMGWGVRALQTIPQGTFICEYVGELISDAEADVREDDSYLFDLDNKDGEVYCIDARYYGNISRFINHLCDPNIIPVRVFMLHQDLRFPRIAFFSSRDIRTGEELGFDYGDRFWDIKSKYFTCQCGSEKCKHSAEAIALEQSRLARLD
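Signal arises when biotinylated H3K9 peptide, once monomethylated, bridges streptavidin donor and antibody-captured acceptor beads. Enzyme at 20 nM was preincubated 15 min with test compounds; peptide 500 nM and SAM 20 uM then reacted for 2 h.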
PLK1 PBD inh: qHTS for Inhibitors of PLK1-PDB (polo-like kinase 1 - polo-box domain): Primary Screen. Serine/threonine-protein kinase PLK1 (Homo sapiens), P53350. Plk1 PBD binding of FITC phosphopeptide, fluorescence polarization. Potency, µM, usual class: inhibitors. hit rate 2.8% among 360,000; also: series mostly up to about 57 µM; nearly all actives have a fitted effect of over 65% in size
Hits are given with their value; . = inactive; ? = inconclusive; / = no result given; [ ] = dose if it differs, or a comment. An excerpt weighted towards active compounds, which were near 12% of everything screened. Unless noted, calls follow the shape of the dose curve; as a rule, active = well fitted curve in the direction sought with a large enough effect; inconclusive = small, poorly fitted or top-dose-only effect, or another doubt; inactive = no such curve, though single readings can be large; an effect the other way counts as inactive or inconclusive.

SMILES	HP1b chromo inh	BAZ2B block	PI5P4K alpha inh	JMJD2A Tudor inh	G9a block	PLK1 PBD inh
CCOC(=O)c1c(N2C(=O)CC(Sc3ccccc3C(=O)O)C2=O)sc(C)c1C (stereo not drawn)	.	50.1µM	.	.	/	?
O=C(NCc1ccccn1)c1nn(-c2ccccc2F)nc1CO	.	.	/	.	.	/
Cn1c(SCC(=O)NC2CC2)nnc1-c1ccccc1Cl	.	.	.	.	/	27µM
CC(=O)c1c(C)oc2ccc(NS(=O)(=O)c3cccs3)cc12	.	.	.	.	.	.
COc1cc(/C=C/C(=O)OCC(=O)Nc2ccc([N+](=O)[O-])cc2)ccc1O	.	.	.	.	/	.
COc1ccccc1-c1oc2ccccc2c1C#CCCO	.	50µM	.	?	.[0.501 µM]	.
O=C(COc1ccccc1Cl)Nc1ccc(N2CCCC2)cc1	.	.	.	?	7.9µM	.
Cc1cc(/C=N/NC(=O)c2ccccn2)c(C)n1-c1cccc([N+](=O)[O-])c1	?	45µM	.	?	?	.
O=S(=O)(c1ccccc1)N1CCC2(CCN(c3cccc(-c4ccccc4)c3)CC2)CC1	/	/	/	/	.[12.7 µM]	/
CCN(CC)c1ccc(S(=O)(=O)N2CCOCC2)cc1NC(=O)CN1CCN(Cc2ccccc2)CC1	?	22µM	.	18µM	?	.
CCN(CC)c1ccc(S(=O)(=O)N2CCOCC2)cc1NC(=O)CSC(=S)N1CCCC1	.	.	.	?	7.9µM	13µM
Cc1nc2ncccn2c1-c1csc(Nc2ccc(N(C)C)cc2)n1	?	31.6µM	.	28.2µM	7.94µM	.
S=c1[nH]nc(-c2ccccn2)n1/N=C/c1ccc(Cl)cc1	.	18µM	.	5.6µM	2.2µM	.
CC(C)CCn1c(=O)c2sccc2n2c(CCCC(=O)NCCc3ccccc3)nnc12	.	.	/	.	.	/
O=C1C(NS(=O)(=O)c2cccs2)=C(N2CCN(c3cccc(C(F)(F)F)c3)CC2)C(=O)c2ccccc21	?	10µM	.	40µM	?	.
CC1(OC(=O)C2CCCC2)C(=O)C=C2C=C3CCCCN3C=C2C1=O (stereo not drawn)	.	.	.	.	.[12.7 µM]	.
O=[N+]([O-])c1ccc(N/N=C/C=C/c2ccco2)cc1	.	/	.	.	/	.
Cc1cccc(S(=O)(=O)c2c(N)n(/N=C/c3ccco3)c3nc4ccccc4nc23)c1	.	.	/	.	.	.
N#Cc1ccc(C(C(=O)NC2CCCCC2)n2c(=O)c(-c3ccco3)nc3ccccc32)cc1 (stereo not drawn)	/	/	-75	/	/	?
Cc1ccn2c(c1)nc(=S)n2C(=O)c1ccco1	/	.	/	/	10µM	/
N#C/C(=C(/O)COc1ccc(Br)cc1)c1nnc2n1CCCCC2	.	.	.	.	.	.
Oc1ccc(N2CCN(Cc3ccc(OCCCN4CCCCC4)cc3)CC2)cc1	40µM	10µM	.	50µM	10µM	.
CC[C@H](C)[C@@H]1NC(=O)c2cc([N+](=O)[O-])cc(I)c2NCC[C@@H](C(N)=O)NC(=O)[C@H](CCCN=C(N)N)NC1=O	.	?	.	.	14.1µM	.
Cc1cc(C)cc(NC(=S)N(Cc2ccc(Cl)cc2)Cc2ccc(C(=O)O)cc2)c1	.	?	.	.	.	.
Nc1ccc(O)cc1	.	/	/	?	/	/
SMILES	HP1b chromo inh	BAZ2B block	PI5P4K alpha inh	JMJD2A Tudor inh	G9a block	PLK1 PBD inh
Cc1cc(NS(=O)(=O)c2ccc(Nc3nc(-c4sc(C)nc4C)cs3)cc2)no1	/	.	/	/	.	/
O=C(CN(C(=O)c1csnn1)c1cccc(Cl)c1)NCCc1ccccc1	.	.	.	.	.	.
O[C@@H]1CN(CC2CCCCC2)[C@@H](c2ccccc2)C[C@H]1n1cc(-c2ccc(F)cc2)nn1	/	/	.	/	/	.
COc1ccc(/C=N/NC(=O)CNC(=O)c2ccc3c(c2)OCCO3)c(C(=O)O)c1OC	.	.	.	.	.	.
COc1ccccc1/C=C1\SC(=S)N(CCC(=O)Nc2ccc(C(=O)O)c(O)c2)C1=O	?	50µM	?	?	50µM	?
Cc1cccc([C@@H]2[C@@H]3C(=O)N(Cc4ccccc4)C(=O)[C@@H]3[C@]3(C)C(=O)N(c4ccc(C(F)(F)F)cc4)C(=O)N23)c1	.	.	.	.	.	.
COc1cccc(-n2c([S-])c(C(=O)Nc3ccc(C(F)(F)F)cc3)[n+]3ccccc23)c1	/	.	/	/	.	/
Cc1ccc(OCCOCCN2CCN(C)CC2)c(C(C)(C)C)c1	?	56µM	.	5.6µM	14µM	.
Cc1ccc(NC(=O)CSCC(=O)N2CCCc3ccccc32)cc1	.	.	.	.	44.7µM	.
COC(=O)N1C(=O)[C@@](CC(C)C)(c2ccccc2)N1C(=O)OC	/	.	/	/	50µM	/
O=C(NCCCN1CCCC1=O)c1ccc2c(=O)n(Cc3ccco3)c(=S)[nH]c2c1	.	.	?	?	10µM	4.7µM
Cn1nnnc1SCc1ccc(C(=O)Nc2ccccc2F)cc1	.	.	.	.	.	.
CC[C@H](C)C(=O)O[C@H]1CCC=C2C=C[C@H](C)[C@H](CC[C@@H]3C[C@H](O)CC(=O)O3)C21 (stereo partly drawn)	/	/	/	/	.[12.7 µM]	/
COc1ccc(Br)cc1CNC(=O)CCCn1c(=O)c2cccn2c2ccccc21	.	.	/	.	.	/
CCOC(=O)c1c(-c2ccccc2)csc1NC(=O)c1ccc(S(=O)(=O)N2CCOCC2)cc1	.	.	.	.	.	.
Cc1nc(N)sc1-c1csc(Nc2ccc(S(N)(=O)=O)cc2)n1	.	50µM	?	?	?	.
CCN(CC)CCNC(=O)c1cn(CC)c2ccc(S(=O)(=O)N3CCc4ccccc4C3)cc2c1=O	.	.	.	.	.	27µM
Cc1noc(C)c1S(=O)(=O)N(C)C[C@H]1Oc2c(NC(=O)Nc3ccc(C(F)(F)F)cc3)cccc2C(=O)N([C@H](C)CO)C[C@@H]1C	.	/	.	.	/	.
O=C(O)C1Nc2ccccc2C2C=CCC12 (stereo not drawn)	11µM	/	/	3.5µM	/	/
CN(C)c1cc(-c2ccc(Cl)cc2Cl)oc(=O)c1Cl	.	89.1µM	.	.	/	.
CC(=O)c1cn(-c2ccc(Cl)cc2)c(=O)[nH]c1=O	.	.	.	.	.[2.33 µM]	.
CCOC(=O)c1c(C)[nH]c(C)c1S(=O)(=O)N(C)CC(=O)Nc1ccc(C)cc1Br	.	.	/	.	.	/
Cc1ccc2nc(N(CCN3CCOCC3)C(=O)CCS(=O)(=O)c3ccccc3)sc2c1	.	.	.	.	.[0.501 µM]	.
COc1ccc(-c2n[nH]c(=S)o2)c(OC)c1	.	.	-86	79µM	?	.
